Among the data in PubChem BioAssay (NCI) are growth values, retold here.

About 83,000 compounds went through this panel and 20% of them were active in at least one assay; those are over-represented in the sample as a whole.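 Treatment: one concentration, 48 hours, 96-well format. Scoring: percent growth, with anything below 10 considered active.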 Unmarked numbers belong to inactive results. The source made the active and inactive calls.

Holding throughout (experiment): NCI-60 one-dose screen, 48 h (100 = growth as untreated, 0 = no growth, -100 = all killed)
What all share (details): 10 µM unless noted

Assay [1] relates to SR leukemia.
Assay [2] has as its system RPMI-8226 leukemia.
Assay [3] concerns OVCAR-8 ovarian.
Assay [4] deals with OVCAR-5 ovarian.
Assay [5] concerns OVCAR-4 ovarian.
The subject of assay [6] is SK-OV-3 ovarian.
Assay [7] relates to IGROV1 ovarian.
Assay [8] deals with OVCAR-3 ovarian.
The test system of assay [9] is HS 578T breast.
For assay [10], the system named is NCI/ADR-RES ovarian.
In assay [11] the test system is T-47D breast.
Assay [12] relates to BT-549 breast.
Assay [13] has as its system MDA-MB-435 melanoma.
The test system of assay [14] is SW-620 colon.
For assay [15], the system named is MCF7 breast.
In assay [16] the test system is HCT-116 colon.
Assay [17] deals with KM12 colon.

In the case of `COC(=O)c1cc(-c2ccc(S(C)(=O)=O)cc2)[nH]c1N/N=C/c1c(Cl)cccc1Cl`, the growth was -12.3% (active) in [1]; -5.71% (active) in assay [2]; 29.7% in [3]; 42.6% in [4]; 59.6% in [5]; 29.2% in [6]. In addition, the growth is -43.6% (active) in assay [7]; -33.6% (active) in assay [8]; -30.1% (active) in assay [9]; 3.91% (active) in assay [10]; 31.2% in assay [11]; 70.7% in assay [12]. In addition, the growth was -69.7% (active) in assay [13]; 15% in [14]; -5.62% (active) in [15]; 11.4% in assay [16]; 20.6% in assay [17].
As for `Fc1cc(F)cc(C(c2c[nH]c3ccccc23)c2c[nH]c3ccccc23)c1`, the growth in assay [1] was 106%; in [2] it was 95.2%; in assay [3], 102%; in assay [4], 88.8%; in assay [5], 116%; in assay [6], 117%. Moreover, the growth in [7] is -6.52% (active); in assay [8], 112%; in assay [9] it was 82%; in assay [10], 92.2%; in assay [11], 97%; in assay [12], 135%. The growth in assay [13] was 103%; in [14], 93%; in assay [15], 110%; in assay [16], 89.8%; in [17], 97.5%.
Turning to `O=C(Nc1cccc([N+](=O)[O-])c1)c1cc2ccccc2cc1O`, the growth was 48.6% in assay [1]; -55.3% (active) in [2]; 9.47% (active) in assay [3]; 10.8% in assay [4]; 15.6% in assay [5]; -82% (active) in assay [6]. The growth in [7] was -2.54% (active); in assay [8] it was -9.94% (active); in assay [9], 6.07% (active); in assay [10], -10.6% (active); in assay [11], 3.67% (active); in assay [12] it was -7.42% (active). The growth was -1.29% (active) in assay [13]; 6.15% (active) in assay [14]; -4.92% (active) in [15]; 7.4% (active) in assay [16]; -10.3% (active) in [17].
`COc1cc(CNS(=O)(=O)c2ccc(C)cc2)ccc1OCc1cn(-c2ccc(F)cc2)nn1`: the growth in assay [1] is 78.9%; in assay [2] it was 61.1%; in [3] it was 95.5%; in assay [4], 102%; in assay [5] it was 72.2%; in assay [6] it was 85.2%. Also, the growth is 94.1% in assay [7]; 91.1% in assay [8]; 97.8% in assay [9]; 85.8% in assay [10]; 53.7% in assay [11]; 83.6% in [12]. In addition, the growth is 94.4% in [13]; 98.6% in assay [14]; 85.9% in assay [15]; 83.6% in [16]; 97.6% in assay [17].
Turning to `Cc1ccc(S(=O)(=O)N2CCCC2CO)cc1` (stereo unspecified), the growth in assay [1] was 112%; in assay [2] it was 62.6%; in assay [3], 103%; in assay [4] it was 85.7%; in assay [5] it was 93.5%; in assay [6] it was 102%. The growth was 90.6% in [7]; 104% in assay [8]; 79.5% in assay [9]; 56.7% in [10]; 100% in assay [11]; 86.6% in [12]. Besides, the growth in assay [13] is 111%; in assay [14], 96.8%; in assay [15], 91.3%; in assay [16], 96.8%; in assay [17], 104%.
For `CCn1c(=S)[nH]c2c(=O)n(C)c(=O)n(C)c21`, the growth in assay [1] is 110%; in [2] it was 101%; in [3] it was 101%; in assay [4], 104%; in assay [5] it was 114%; in assay [6], 107%. Further, the growth was 102% in assay [7]; 121% in assay [8]; 160% in [9]; 103% in assay [10]; 104% in assay [11]; 92.6% in [12]. Besides, the growth is 103% in [13]; 112% in assay [14]; 102% in assay [15]; 93.1% in assay [16]; 111% in assay [17].
With `O=C(Cn1cc(CN2C(=O)c3ccccc3S2(=O)=O)nn1)Nc1nc2ccccc2s1`, the growth in assay [1] was 121%; in assay [2] it was 107%; in assay [3], 102%; in [4], 101%; in [5], 100%; in assay [6], 79%. Moreover, the growth in [7] is 93.4%; in [8] it was 102%; in assay [9], 110%; in assay [10] it was 97.6%; in assay [11] it was 88.1%; in [12] it was 97.9%. The growth was 112% in [13]; 105% in assay [14]; 91.1% in assay [15]; 88% in assay [16]; 103% in assay [17].
`COC(=O)c1c2c(c[n+]([O-])c1C)C(=O)C(NCc1ccccc1)=CC2=O`: the growth in [1] was 2.6% (active); in [2], -24.5% (active); in [3] it was -2.43% (active); in assay [4], -79.9% (active); in assay [5], -97% (active); in assay [6], 8.1% (active). Also, the growth in assay [7] was -54.3% (active); in [8], -35.3% (active); in assay [9] it was -15.3% (active); in assay [10], -14.1% (active); in assay [11] it was -31.8% (active); in assay [12], -88.7% (active). The growth is -93.7% (active) in [13]; -19% (active) in [14]; -58.3% (active) in assay [15]; 1.8% (active) in [16]; -0.692% (active) in [17].
